In PubChem BioAssay AID588719 (Southern Research Specialized Biocontainment Screening …, 2011):
Screen size: about 1,500 compounds; about 920 (61%) were called active. The rule behind the calls is not given here. So high a share suggests a set chosen from earlier hits. Some of the results follow. Measured potencies and affinities stand elsewhere.

Assay: Vero 76 cell cytotoxicity, dose response, cytotoxicity control for VEEV inhibitor project (AID 588719)
Details: Vero 76 cells viability, cytotoxicity counter-screen; series mostly up to 25 µM; viability: at the top concentration
In the case of `CCN(CC)CCN(Cc1cc2ccc(C)cc2[nH]c1=O)C(=O)Nc1ccc(Cl)cc1`, the “viability” value is reported as 74.2% (inactive).
For `O=C(COc1cccc2ccccc12)Nc1ccc(Cl)cc1C(=O)O`, the “viability” value was 83.9% (inactive).
For `CCN(CC)CCNC(=O)c1cc2cc(Br)ccc2s1`, the “viability” value was 126% (inactive).
With `CC(=O)Nc1cc[n+](CC(=O)c2cccc([N+](=O)[O-])c2)cc1` the “viability” value was 94.5% (inactive).
For `Nc1ccc(C(=O)OCc2nc3cc4ccccc4cc3[nH]2)cc1`, the “viability” value was 79.8% (inactive).
In the case of `C[C@@H]1CN([C@H](C)CO)C(=O)CCCn2nncc2CO[C@@H]1CN(C)C(=O)c1cc(-c2ccccc2)on1`, the “viability” value is reported as 84.7% (inactive).
With `COc1ccc(-c2onc(C)c2-c2ccc3c(c2)OCCO3)c(O)c1` the “viability” value was 77.7% (inactive).
With `Cc1[nH]c2ccc(-c3nnc(SCC(=O)c4ccccc4F)o3)cc2c1C` the “viability” value was 85.8% (inactive).
With `O=C(CCCN1C(=O)/C(=C\c2ccco2)SC1=S)Nc1ccc2ccccc2c1` the “viability” value was 81.3% (inactive).
In the case of `CCOC(=O)c1c(NC(=O)C(C)Sc2cccc[n+]2[O-])sc2c1CCN(Cc1ccccc1)C2` (centres undefined), the “viability” value is reported as 70.2% (inactive).
With `Cc1nc2c(sc3nc(N4CCOCC4)c4c(c32)CC(C)(C)OC4)c(-c2ccccc2)c1C(=O)O` the “viability” value was 71.6% (inactive).
For `CC(C)CCOC(=O)C[N+](C)(C)CCOC1CC2CCC1(C)C2(C)C` (centres undefined), the “viability” value was 93.3% (inactive).
With `CC(Sc1nnc(Nc2ccccc2)s1)C(=O)Nc1nc(-c2ccccc2)cs1` (centres undefined) the “viability” value was 79.9% (inactive).
In the case of `O=C1NC(=O)N(Cc2ccccc2)C(=O)/C1=C/C=C/c1ccco1`, the “viability” value is reported as 86.7% (inactive).
In the case of `CCOC(=O)N1CCN(S(=O)(=O)c2ccc(C(=O)N(CCCN(C)C)c3nc4ccc(CC)cc4s3)cc2)CC1`, the “viability” value is reported as 74.5% (inactive).
With `COc1ccccc1C1CCCN1Cc1nc(-c2ccc(C)s2)oc1C` (centres undefined) the “viability” value was 70.5% (inactive).
With `NCCSc1c(-c2ccc(F)cc2)[nH]c2ccccc12` the “viability” value was 76.5% (inactive).
In the case of `CSc1nnc2c3ccccc3n(CCc3ccccc3)c2n1`, the “viability” value is reported as 89.9% (inactive).
With `CN(C)CC/C=C1/c2ccccc2Sc2ccc(Cl)cc21` the “viability” value was 72.8% (inactive).
For `CCCc1cc(C(=O)Nc2cnn(Cc3ccc(F)cc3)c2)no1`, the “viability” value was 88.8% (inactive).
With `COc1cc(C2C(C#N)=C(N)Oc3c2ccc2ccccc32)ccc1OCC(=O)Nc1ccc(C)cc1` (centres undefined) the “viability” value was 72.4% (inactive).
For `COc1cccc(N2C(=O)/C(=C/c3ccc(C)o3)C(=O)NC2=S)c1`, the “viability” value was 89.4% (inactive).
In the case of `CNCCCC12CCC(c3ccccc31)c1ccccc12`, the “viability” value is reported as 79.4% (inactive).
In the case of `Cc1ccccc1S(=O)(=O)N(C)C[C@H]1OCc2cnnn2CCCC(=O)N([C@H](C)CO)C[C@H]1C`, the “viability” value is reported as 95% (inactive).
With `CCOc1ccccc1CNC(=O)c1cc2oc3ccccc3c2n1C` the “viability” value was 71.7% (inactive).
For `Cc1oc(C(C)(C)C)cc1-c1cc(NC(=O)c2ccc([N+](=O)[O-])cc2)n[nH]1`, the “viability” value was 81.8% (inactive).
For `COc1ccccc1[C@@]1(C)ON(c2ccccc2C(F)(F)F)C1=O`, the “viability” value was 84.1% (inactive).
For `COc1ccc(C2(C)ON(c3ccccc3C(F)(F)F)C2=O)cc1` (centres undefined), the “viability” value was 81% (inactive).
With `O=C(CCN1C(=O)/C(=C/c2ccccc2F)SC1=S)NCCc1ccc(O)cc1` the “viability” value was 80.2% (inactive).
In the case of `O=C(O)CCN1C(=O)/C(=C2\C(=O)N(Cc3ccc(F)cc3)c3ccccc32)SC1=S`, the “viability” value is reported as 100% (inactive).
With `COc1cc(NC(C)CCCN)c2nc(C)ccc2c1Oc1ccc(F)cc1` (centres undefined) the “viability” value was 82.5% (inactive).
With `O=c1c2ccccc2nc(-c2ccoc2)n1CCc1ccccc1` the “viability” value was 78.6% (inactive).
With `CCc1[nH]nc(C(=O)NC2CCCc3c2cnn3-c2cc(C)cc(C)c2)c1C` (centres undefined) the “viability” value was 77.9% (inactive).
For `COc1ccc(OCCn2c(C)nc3ccccc32)cc1`, the “viability” value was 101% (inactive).
In the case of `CCCCCCCCCCOC(=O)Cn1c(COc2cccc(OC)c2)[n+](C)c2ccccc21`, the “viability” value is reported as 72% (inactive).
For `O=C(CSC1=Nc2ccccc2C2CC=NN12)Nc1ccc2c(c1)OCO2` (centres undefined), the “viability” value was 85% (inactive).
With `NC(=O)c1ccc(NC(=O)COC(=O)C2COc3ccccc3O2)cc1` (centres undefined) the “viability” value was 86.2% (inactive).
In the case of `C=CCn1c(SCC(=O)NNC(=O)Nc2cccc(Cl)c2)nnc1-c1ccccc1`, the “viability” value is reported as 99.4% (inactive).
For `NS(=O)(=O)c1cccc(NC(=O)CN2C(=O)C(=O)N(Cc3ccccc3)C2=O)c1`, the “viability” value was 98.3% (inactive).
In the case of `O=C(COC(=O)COc1ccccc1)Nc1ccc(Br)cc1F`, the “viability” value is reported as 95% (inactive).
For `CN(CCC#N)C(=O)COC(=O)c1ccc2[nH]c3c(c2c1)CCCC3`, the “viability” value was 87.1% (inactive).
With `Cc1ccc([C@H]2C[C@H](n3cc(-c4ccc(F)cc4)nn3)[C@@H](O)CN2CC2CCCCC2)cc1` the “viability” value was 76.3% (inactive).
With `Cc1nc(-c2ccccc2)sc1C(=O)/C=C/c1ccccc1` the “viability” value was 83.9% (inactive).
For `O=C(Nc1ncc(Cc2ccccc2Cl)s1)C1CCCO1` (centres undefined), the “viability” value was 92.1% (inactive).
With `Cc1nc(S/C(C(=O)O)=C2/C(=O)Nc3ccccc32)n[nH]1` the “viability” value was 96.2% (inactive).
In the case of `O=C1Nc2cc3c(cc2C1=O)sc1ccccc13`, the “viability” value is reported as 101% (inactive).
In the case of `O=C(C=Cc1cccs1)c1cccs1`, the “viability” value is reported as 88.5% (inactive).
With `CN1C[C@H](CNC(=O)OCc2ccccc2)C[C@@H]2c3cccc4c3c(cn4C)C[C@H]21` the “viability” value was 71.6% (inactive).
In the case of `Cc1ccc2c(c1)cc(C(=O)NCc1ccccc1)n2C`, the “viability” value is reported as 77.6% (inactive).
For `COc1ccc(/C=N/NC(=O)c2cccnc2)cc1COc1ccc(NC(C)=O)cc1`, the “viability” value was 79.2% (inactive).
In the case of `CCn1c(O)c(/C=N/NC(=O)c2ccccc2)c(=O)[nH]c1=S`, the “viability” value is reported as 94.8% (inactive).
In the case of `O=[N+]([O-])c1cccc(-c2c[n+]3c(n2-c2ccccc2)SCC3)c1`, the “viability” value is reported as 102% (inactive).
For `COc1cc(/C=C2/SC(=S)N(CCC(=O)N3CCN(C)CC3)C2=O)cc(OC)c1OC`, the “viability” value was 75.2% (inactive).
With `COCCN(Cc1nc(-c2ccc(-c3ccccc3)cc2)oc1C)C(C)C` the “viability” value was 72% (inactive).
With `COc1cccc(NC(=S)N(CCCN2CCCC2)Cc2cccn2Cc2ccc(Cl)cc2)c1` the “viability” value was 81.5% (inactive).
In the case of `COc1ccc(NC(=O)[C@H](Cc2c[nH]c3ccccc23)NC(=O)[C@@H]2Cc3ccccc3CN2)cc1`, the “viability” value is reported as 71.8% (inactive).
With `O=C(Cc1c[nH]c2ccccc12)Nc1nnc(C2CC2)s1` the “viability” value was 74.5% (inactive).
With `O=C1C2CCCN2C(c2ccccc2)N1c1ccc(Cl)cc1` (centres undefined) the “viability” value was 70.4% (inactive).
With `CC(=O)c1c(C)cc(C)c(CSc2nc(C)cc(=O)[nH]2)c1C` the “viability” value was 83.9% (inactive).
With `CCc1ccc([C@@H]2C[C@H]3[C@@H](CN2S(=O)(=O)c2ccc(C)cc2)C(=O)C[C@@H](c2ccc(Cl)cc2)N3S(=O)(=O)c2ccccc2C)cc1` the “viability” value was 84.9% (inactive).
With `Cc1cc2nc(/N=C(\N)NC(=O)C(C)C)nc(C)c2cc1C` the “viability” value was 77.7% (inactive).
In the case of `O=c1c2ccccc2[nH]c(=S)n1CCCN1CCN(c2ccccc2)CC1`, the “viability” value is reported as 88.5% (inactive).
For `O=c1c2ccccc2[nH]c(=S)n1CCCN1CCN(c2ccccc2F)CC1`, the “viability” value was 78.4% (inactive).
For `COc1ccc(S(=O)(=O)Nc2ccc3c(c2)C(=O)N([C@H](C)CO)C[C@H](C)[C@@H](CN(C)C(=O)Nc2ccc(C(F)(F)F)cc2)OCCCC[C@H](C)O3)cc1`, the “viability” value was 90.9% (inactive).
